Measured values from PubChem BioAssay AID2289 (National Center for Advancing Translational Sciences (NCATS), 2010).
The campaign covered roughly 340,000 compounds. About 3,300 (0.97%) were called active. Roughly 9% stayed inconclusive and do not appear here. Calls come from the whole dose curve; as a rule, active = well fitted inhibition curve with a large enough effect; inconclusive = small, poorly fitted or top-dose-only effect, or effect the other way; inactive = flat fitted curve, though single readings scatter. The list shows a part of the results.

experiment: qHTS Assay for Modulators of miRNAs and/or Inhibitors of miR-21; details: HeLa miR-21-FLuc reporter, luciferase luminescence, 48 h; actives lower the signal; note: nearly all actives have a fitted effect of over 55% in size
Summary of the method: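 Using DMEM plus 10% FBS, HeLa miR-21-FLuc cells are incubated with test compounds (final up to about 40uM) for 48 hours; firefly luciferase signal is then imaged following reagent-mediated lysis.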
Potency is the fitted concentration of half-maximal effect.

Potency, active:
O=C(NCCC1=CCCCC1)c1cnc2n(c1=O)CCS2 6.56 µM
Cc1cccc(-n2cnc(C(=O)NC3CCCCCC3)c2)n1 3.69 µM
O=C(Nc1cccnc1)c1cc(-c2cc(Cl)ccc2O)n[nH]1 2.33 µM
Cn1cccc1C(=O)OCc1cc(Cl)cc2c1OCOC2 13.1 µM
Cc1nn(-c2ccc(F)cc2)c(Cl)c1/C=N/NC(=O)c1cccs1 2.93 µM
N/C(=N\OC(=O)COc1ccc(Br)cc1Cl)c1ccccn1 0.117 µM
N/C(=N\OC(=O)COc1ccccc1)c1ccccn1 5.21 µM
Cc1ccc2nc(-c3ccc(NS(=O)(=O)c4ccc(F)cc4)cc3)sc2c1 6.56 µM
CCCn1c(SCc2nc3ccccc3s2)n[nH]c1=O 6.56 µM
N/C(=N\OC(=O)C12CC3CC(CC(C3)C1)C2)c1ccccn1 5.21 µM
N/C(=N\OC(=O)Cc1cccs1)c1ccc(Br)cc1 16.5 µM
COCCN(CCOC)S(=O)(=O)c1ccc(C(=O)Nc2sc3c(c2C(N)=O)CCCCC3)cc1 5.21 µM
CC(=O)OCC(=O)Nc1ccc(N=Nc2ccccc2)cc1 1.31 µM
CC(C)c1ccc(NC(=O)C(c2ccccc2)N2CC(=O)Nc3ccccc32)cc1 (stereo unspecified) 13.1 µM
COc1cc(/C=C2\Oc3cc(O)ccc3C2=O)ccc1O 5.21 µM
N/C(=N\OC(=O)c1ccc2ccccc2c1)c1ccncc1 0.585 µM
O=C1NC(c2ccc(Br)cc2)=N/C1=C/c1ccco1 0.927 µM
O=S1(=O)CCN2C(=N1)Sc1c2ccc2c1CCCC2 13.1 µM
COc1ccccc1NC(=O)c1ccc2c(c1)OCO2 3.29 µM
COc1ccc(/C=N/Nc2ccc(C(=O)O)cc2)cc1Br 0.104 µM
CC(C)Nc1oc(-c2cccc3ccccc23)nc1C#N 13.1 µM
O=C(NC1CCCC1)c1cc(-c2ccc(Cl)cc2Cl)on1 5.21 µM
CCS(=O)(=O)N1Cc2ccccc2CC1C(=O)Nc1nc2ccc(F)cc2s1 (stereo unspecified) 4.65 µM
O=C(Nc1cccc2ccccc12)c1ccccc1 6.56 µM
Cc1cccc(NC(=O)c2cc(-c3cc(C)ccc3O)n[nH]2)c1 1.04 µM
NNCCc1ccccc1 14.7 µM
CN1CCc2c(sc3c2C(=O)NC(c2cccc(OC(=O)c4cccs4)c2)N3)C1 (stereo unspecified) 18.5 µM
O=C1c2ccccc2C(=O)c2c1cccc2N1CCOCC1 11.7 µM
COc1ccc(-c2cc3nc(C)cc(C)n3n2)cc1 3.29 µM
Cc1sc(NC(=O)c2ccccc2F)c(CN2CCCCC2C)c1C (stereo unspecified) 2.07 µM
CCCC(=O)Nc1sc2c(c1C#N)CCCCC2 2.93 µM
